ERb coact inh = inhibitors of ERβ-SRC1 coactivator interaction, primary screen, biochemical, TR-FRET, ERβ LBD, SRC-1 peptide | inhibition, % at 25.6 µM | 86,000 compounds, 1.3% hits | Estrogen receptor beta (Homo sapiens), Q92731 | TR-FRET ER-beta LBD / SRC1-Cy5 peptide binding; receptor agonist-loaded with 1 µM estradiol;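 active = compounds whose percent inhibition of the receptor-coactivator binding signal exceeds about 50% in the single-dose screen, limit read from the data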;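 also: 0% = receptor plus peptide wells without compound and 100% = peptide-only wells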
ERa SRC1 inh = ERα–SRC-1 coactivator interaction inhibitors, primary screen, biochemical, TR-FRET, ERα LBD, estradiol-bound. Estrogen receptor (Homo sapiens), P03372. TR-FRET ER-alpha LBD / SRC-1 peptide. inhibition, % at 25.6 µM. 86,000 compounds, 1.7% hits; in the data active = inhibition above about 50%;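 also: 0% = receptor plus peptide control and 100% = peptide only without receptor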
FAK blocker = FAK kinase inhibitors, primary screen, biochemical | Focal adhesion kinase 1 (Homo sapiens), Q05397 | biochemical FAK kinase activity assay | inhibition, %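 (tested at 7 µM)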 | 97,000 compounds, 0.84% hits | AID 727, 2007; in the data active = inhibition above about 19%;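 also: 0% = DMSO and 100% = reference compound high control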
Smad3 FoxH1 inh = Smad3/FoxH1 peptide binding inhibitors, primary screen, biochemical, TR-FRET; Mothers against decapentaplegic homolog 3 (Homo sapiens), P84022; TR-FRET Smad3/Dy647-FoxH1 peptide binding, europium anti-His; inhibition, % at 25 µM; 88,000 compounds, 0.29% hits; AID 630, 2007;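 active = compounds that reduce the energy-transfer binding signal between the protein and its labelled peptide by more than half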;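 also: 0% = Smad3 plus labelled peptide maximal FRET and 100% = peptide-only background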
Target sequence (P84022 whole entry, looked up): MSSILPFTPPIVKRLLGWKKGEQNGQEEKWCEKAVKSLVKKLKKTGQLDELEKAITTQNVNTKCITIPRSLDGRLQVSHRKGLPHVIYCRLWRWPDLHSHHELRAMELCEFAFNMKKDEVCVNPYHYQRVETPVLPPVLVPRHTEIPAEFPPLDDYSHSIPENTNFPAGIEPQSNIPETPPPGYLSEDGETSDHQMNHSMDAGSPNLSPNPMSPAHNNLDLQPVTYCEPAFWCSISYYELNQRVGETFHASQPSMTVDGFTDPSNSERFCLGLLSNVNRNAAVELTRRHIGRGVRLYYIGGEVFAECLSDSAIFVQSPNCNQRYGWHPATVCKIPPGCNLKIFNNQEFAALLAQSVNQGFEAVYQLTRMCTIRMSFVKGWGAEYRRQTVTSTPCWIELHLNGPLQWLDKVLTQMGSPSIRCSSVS
ERa coact pot = enhancers of ERα–SRC-1 coactivator binding, primary screen, biochemical, TR-FRET, ERα LBD, low estradiol | coactivator binding (% of control), % at 25.6 µM | TR-FRET ERalpha-LBD/SRC-Cy5 coactivator binding, 2 h; 100 = basal binding, no effect | 86,000 compounds, 1.3% hits | AID 639, 2007 | Estrogen receptor (Homo sapiens), P03372; in the data active = activity above about 200%;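 also: binding measured in presence of low estradiol as agonist stimulus; 0% = peptide alone without receptor and 100% = receptor with peptide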
* = called active by the depositor; / = no result shown; ! = not active in a repeat; [ ] = remark or other dose. Compounds with a hit are over-represented: about 3.3% of the library has one in this group of screens.

SMILES	ERb coact inh	ERa SRC1 inh	FAK blocker	Smad3 FoxH1 inh	ERa coact pot
C=CCOc1ccc(Br)cc1/C=N/O	22	-1	6	-11	111
CCSc1nnc(NC(=O)C(Cc2ccccc2)n2cccc2)s1 (stereo not given)	-8	-7	0	-28	249*[fluorescence artefact?]
Nc1cc2c(nc3c4ccccc4c(N)cc3[n+]2-c2cccc3ccccc23)c2ccccc12 (tested in a mixture with another compound)	/	/	/	17	/
COc1cccc(CNC(=O)c2nnn(CC(=O)Nc3ccc(C)c(C)c3)c2N)c1	13	36	/	9	287*
CCc1c(C)sc(NC(=O)c2cnn3cccnc23)c1C#N	32	36	-1	5	262*[fluorescence artefact?]
CCn1c(=NC(=O)c2ccc(S(=O)(=O)N3CCOCC3)cc2)sc2cccc(OC)c21	40	30	4	1	261*[fluorescence artefact?]
Cc1cc(NC(=O)CSc2nc3c(c(=O)n2-c2ccc(Br)cc2)SCC3)no1	29	60*[fluorescence artefact?]	0	-71	126
CCOc1ncccc1C(=O)OCC(=O)Nc1cc(C(=O)OC)ccc1C(=O)OC	19	-4	/	-24	372*[fluorescence artefact?]
O=C(O)c1cccc(Nc2nc(N3CCOCC3)nc(N3CCOCC3)n2)c1	-6	-4	1	17	626*[fluorescence artefact?]
CCOc1ccc(OCC)c(NC(=O)CSc2nc3ccccc3c(=O)n2C)c1	31	50*[fluorescence artefact?]	-1	-5	144
COc1cc2[nH]c(=O)n(CCC(=O)N3CCN(c4cccc(C)c4C)CC3)c(=O)c2cc1OC	7	53*[fluorescence artefact?]	1	5	116
NC(=O)N/N=C1\CC[C@H](O)C[C@@H]1CC(=O)O	/	/	/	-7	/
CC(=O)Nc1nc(C=C(Cl)Cl)cs1	61*[fluorescence artefact?]	65*	/	7	15
C[N+](C)(C)CC(=O)N/N=C/c1c(O)ccc2ccccc12	/	/	/	12	/
c1ccc2sc(N3CCOCC3)nc2c1	-4	7	-1	-1	94
COC(=O)Cc1csc(N)n1	63*![fluorescence artefact?]	-4	4	-15	109
CN(C)CCNc1ccccn1	/	/	/	-11	/
CCOC(=O)c1[nH]c2c(c1C)C(=O)CC(c1ccco1)C2 (stereo not given)	56*[fluorescence artefact?]	65*	/	-4	93
COc1ccc(CC(NC(C)=O)C(=O)NC2CCN(C(=O)NCc3ccccc3)CC2)cc1OC (stereo not given)	87*[fluorescence artefact?]	-5	0	2	117
Cc1ccc(S(=O)(=O)CCC(=O)OCC(=O)Nc2ncc(Cl)cc2Cl)cc1	5	-4	2	3	108
CN1CCc2c(sc(/N=C/c3cccs3)c2C(N)=O)C1	74*[fluorescence artefact?]	24	4	-3	70
CCCNC(=O)C(=O)Nc1ccc(N(C)C)cc1	-5	-2	3	91*[fluorescence artefact?]	105
C/C(Nc1ccccc1)=C(/C#N)C(N)=O	3	-6	3	96*[fluorescence artefact?]	94
COc1ccc2cc1Oc1ccc(cc1)C[C@H]1c3c(cc(OC)c4c3Oc3cc5c(cc3O4)CCN[C@H]5C2)CCN1C	/	/	/	-2	/
CN(C)Cc1cc(O)c(O)c(CN(C)C)c1	/	/	/	54*	/
SMILES	ERb coact inh	ERa SRC1 inh	FAK blocker	Smad3 FoxH1 inh	ERa coact pot
CCNc1ccc(Br)cc(C(=O)/C=C/c2c(Cl)cccc2Cl)c1=O	72*[fluorescence artefact?]	75*[fluorescence artefact?]	2	8	95
CCN1CC2=C(OC(N)=C(C#N)C2c2cccs2)/C(=C\c2cccs2)C1 (stereo not given)	15	15	7	-3	111
O=C1C=C(Nc2nc(C(=O)O)cc(=O)[nH]2)c2ccccc2C1=O	/	/	/	7	/
O=C(O)c1ccc(N2CCCCC2)cc1	9	-5	/	3	86
O=C(c1cccc(F)c1)N1CCN(C(=O)c2cc3ncc(Br)cn3n2)CC1	59*	55*	-1	-18	66
Cc1cnn(-c2ccc3nnc(-c4ccc(Cl)cc4)n3n2)c1	29	26	7	1	329*[fluorescence artefact?]
CC(C)(C)c1ccc(O)c(CN(Cc2cc(C(C)(C)C)ccc2O)C2CCCCC2)c1	/	/	/	11	/
O=C(O)c1ccc2c(c1)[C@@H]1C=CC[C@@H]1[C@H](c1ccccn1)N2	86*	68*	6	32	21
N#Cc1cnn(-c2ncnc3sc4c(c23)CCCC4)c1N	/	/	0	/	/
COc1cccc(/C=N/n2c(SC)nnc2-c2ccccc2)c1OC	8	22	-2	-17	105
Nc1nc(-c2ccc3ccccc3c2)cc(-c2cc(-c3ccc4ccccc4c3)nc(N)n2)n1	/	/	/	-2	/
NC(=S)n1[nH]c(-c2ccc([N+](=O)[O-])cc2)c(N=Nc2ccc(O)cc2)c1=O	38	92*	0	6	25
COc1cc2[nH]c(=O)n(CCCCCC(=O)N3CCN(c4ccccc4)CC3)c(=O)c2cc1OC	1	5	3	8	102
CCOc1ccc(C(=O)NCC2OCCc3ccccc32)cc1 (stereo not given)	-6	-3	-1	1	113
COc1cc2c3cc1Oc1cc(ccc1O)C[C@@H]1c4c(cc(OC)c(O)c4Oc4ccc(cc4)C[C@H]3[N+](C)(C)CC2)CC[N+]1(C)C	/	/	/	2	/
O=C(CS(=O)(=O)c1cn(Cc2ccc(Cl)cc2)c2ccccc12)N1CCCC1	51*[fluorescence artefact?]	12	1	-8	86
COc1ccc2c(=O)cc(-c3ccncc3)oc2c1OC	/	/	/	1	/
COCCCn1c2nc3ccccc3nc2c2c(=O)n(Cc3ccc(Cl)cc3)cnc21	38	56*[fluorescence artefact?]	-2	6	104
COc1cccc(-c2noc(-c3cccnc3)n2)c1	-15	-4	-3	-7	97
Cc1cc(C)cc(-c2nnc(SCC(=O)c3ccc4c(c3)OCCO4)o2)c1	8	4	0	11	221*[fluorescence artefact?]
O=S(=O)(c1cccc(-c2nc3ccccc3s2)c1)N1CCOCC1	68*	-1	-1	15	100
CCNc1ccc(Br)cc(C(=O)/C=C/c2ccc3c(c2)OCO3)c1=O	/	/	9	/	/
CSc1ccc(Cn2nnc(C(=O)Nc3ccc(C)c(C)c3)c2N)cc1	18	30	2	-3	94
C/C(=N\NC(=O)c1ccncc1)c1ccccc1Cl	/	/	/	-7	/
O=C(CCSc1ccc(Cl)c(Cl)c1)NC12CC3CC(CC(C3)C1)C2	/	/	0	/	/
CCCCc1nc(SCC(=O)Nc2cc(C)on2)n[nH]1	98*[fluorescence artefact?]	-6	-3	5	110
O=C(CCc1ccccc1)Nc1nnc(-c2cccs2)o1	70*	0	2	1	97
O=C(O)C(Cc1cccs1)C(=O)O	/	/	/	10	/
Cc1ccc(SCC(=O)Nc2ccc(-c3nnc(-c4ccco4)o3)cc2)cc1	/	/	12	/	/
CCCN1Cc2cccc(C(=O)Nc3ccc4c(c3)OCO4)c2C1=O	13	11	/	9	79

Bioassay records as filed in PubChem BioAssay.
